# From publication PMC11006913
# Legend:
# Test in all cases: PBM; 200 nM protein, PBS
# Settings in all cases: dsDNA, one strand shown
# HOXB9 [1] = biological target: HOXB9 (Homo sapiens, UniProt P17482 171-250, T197M)
# HOXC9 [2] = biological target: HOXC9 (Homo sapiens, UniProt P31274 178-260, K195R)
# HOXC10 [3] = biological target: HOXC10 (Homo sapiens, UniProt Q9NYD6 254-340)
# HOXB9 [4] = biological target: HOXB9 (Homo sapiens, UniProt P17482 171-250)
# HOXC9 [5] = biological target: HOXC9 (Homo sapiens, UniProt P31274 178-260)
# Chain of HOXC9 (Homo sapiens, UniProt P31274 178-260) (P31274 178-260): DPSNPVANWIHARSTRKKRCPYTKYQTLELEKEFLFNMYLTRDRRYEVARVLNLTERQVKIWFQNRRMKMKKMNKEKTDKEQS
# HOXD13 [6] = biological target: HOXD13 (Homo sapiens, UniProt P35453 263-343, T313R)
# Chain of HOXD13 (Homo sapiens, UniProt P35453 263-343, T313R) (P35453 263-343 T313R): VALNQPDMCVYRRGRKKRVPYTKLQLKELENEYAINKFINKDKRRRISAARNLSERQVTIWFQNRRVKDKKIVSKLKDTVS
# HOXC9 [7] = biological target: HOXC9 (Homo sapiens, UniProt P31274 178-260, R193K)
# Chain of HOXC9 (Homo sapiens, UniProt P31274 178-260, R193K) (P31274 178-260 R193K): as the sequence (P31274 178-260) above, with R16K counted along it
# HOXD13 [8] = biological target: HOXD13 (Homo sapiens, UniProt P35453 263-343)
# Chain of HOXD13 (Homo sapiens, UniProt P35453 263-343) (P35453 263-343): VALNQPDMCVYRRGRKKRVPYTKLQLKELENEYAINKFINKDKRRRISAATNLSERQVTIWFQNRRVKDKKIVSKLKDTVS
# HOXC10 [9] = biological target: HOXC10 (Homo sapiens, UniProt Q9NYD6 254-340, K271E)
# Chain of HOXC10 (Homo sapiens, UniProt Q9NYD6 254-340, K271E) (Q9NYD6 254-340 K271E): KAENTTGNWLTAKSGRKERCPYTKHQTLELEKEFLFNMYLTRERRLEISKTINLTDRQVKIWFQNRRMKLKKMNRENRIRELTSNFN
# HOXD13 [10] = biological target: HOXD13 (Homo sapiens, UniProt P35453 263-343, T313A)
# Chain of HOXD13 (Homo sapiens, UniProt P35453 263-343, T313A) (P35453 263-343 T313A): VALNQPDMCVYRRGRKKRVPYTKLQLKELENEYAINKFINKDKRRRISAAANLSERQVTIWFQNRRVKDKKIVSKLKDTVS
# HOXB9 [11] = biological target: HOXB9 (Homo sapiens, UniProt P17482 171-250, R186Q)
# Chain of HOXB9 (Homo sapiens, UniProt P17482 171-250, R186Q) (P17482 171-250 R186Q): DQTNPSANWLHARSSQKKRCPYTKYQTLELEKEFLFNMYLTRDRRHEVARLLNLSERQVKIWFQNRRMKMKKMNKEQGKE
# HOXC9 [12] = biological target: HOXC9 (Homo sapiens, UniProt P31274 178-260, R222W)
# Chain of HOXC9 (Homo sapiens, UniProt P31274 178-260, R222W) (P31274 178-260 R222W): as the sequence (P31274 178-260) above, with R45W counted along it
# MSX2 [13] = biological target: MSX2 (Homo sapiens, UniProt P35548 130-214, R199I)
# Chain of MSX2 (Homo sapiens, UniProt P35548 130-214, R199I) (P35548 130-214 R199I): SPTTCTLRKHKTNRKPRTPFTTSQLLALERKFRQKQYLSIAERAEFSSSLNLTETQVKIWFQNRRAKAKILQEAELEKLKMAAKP
# MSX2 [14] = biological target: MSX2 (Homo sapiens, UniProt P35548 130-214)
# Chain of MSX2 (Homo sapiens, UniProt P35548 130-214) (P35548 130-214): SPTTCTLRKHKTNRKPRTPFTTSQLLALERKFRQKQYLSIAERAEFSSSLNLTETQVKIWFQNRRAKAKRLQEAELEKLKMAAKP
# PROP1 [15] = biological target: PROP1 (Homo sapiens, UniProt O75360 56-141)
# Chain of PROP1 (Homo sapiens, UniProt O75360 56-141) (O75360 56-141): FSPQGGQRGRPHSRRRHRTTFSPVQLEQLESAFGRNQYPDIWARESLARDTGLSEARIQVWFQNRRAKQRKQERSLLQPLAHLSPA
# PROP1 [16] = biological target: PROP1 (Homo sapiens, UniProt O75360 56-141, R99H)
# Chain of PROP1 (Homo sapiens, UniProt O75360 56-141, R99H) (O75360 56-141 R99H): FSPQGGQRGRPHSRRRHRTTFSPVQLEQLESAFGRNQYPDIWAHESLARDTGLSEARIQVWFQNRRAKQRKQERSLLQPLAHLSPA
# PROP1 [17] = biological target: PROP1 (Homo sapiens, UniProt O75360 56-141, F88S)
# Chain of PROP1 (Homo sapiens, UniProt O75360 56-141, F88S) (O75360 56-141 F88S): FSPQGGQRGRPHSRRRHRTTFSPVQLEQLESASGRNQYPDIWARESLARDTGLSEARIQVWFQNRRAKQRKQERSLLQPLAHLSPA
# MSX2 [18] = biological target: MSX2 (Homo sapiens, UniProt P35548 130-214, F161Y)
# Chain of MSX2 (Homo sapiens, UniProt P35548 130-214, F161Y) (P35548 130-214 F161Y): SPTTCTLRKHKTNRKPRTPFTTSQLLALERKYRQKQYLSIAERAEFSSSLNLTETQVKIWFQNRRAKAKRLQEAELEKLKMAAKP
# HOXB6 = HOXB6 (Homo sapiens, UniProt P17509 132-218, K202E)
# Chain of HOXB6 (P17509 132-218 K202E): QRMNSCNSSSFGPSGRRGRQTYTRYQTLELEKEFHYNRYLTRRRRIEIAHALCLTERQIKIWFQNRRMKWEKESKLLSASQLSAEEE
# ALX3 = ALX3 (Homo sapiens, UniProt O95076 139-225, N203Q)
# Chain of ALX3 (O95076 139-225 N203Q): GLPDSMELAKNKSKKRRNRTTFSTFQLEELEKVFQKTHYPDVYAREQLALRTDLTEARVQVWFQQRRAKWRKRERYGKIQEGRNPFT
# ALX4 [19] = biological target: ALX4 (Homo sapiens, UniProt Q9H161 200-286)
# Chain of ALX4 (Homo sapiens, UniProt Q9H161 200-286) (Q9H161 200-286): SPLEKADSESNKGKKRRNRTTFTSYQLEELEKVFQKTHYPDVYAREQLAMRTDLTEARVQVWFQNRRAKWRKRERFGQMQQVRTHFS
# ALX4 [20] = biological target: ALX4 (Homo sapiens, UniProt Q9H161 200-286, Q225E)
# Chain of ALX4 (Homo sapiens, UniProt Q9H161 200-286, Q225E) (Q9H161 200-286 Q225E): as the sequence (Q9H161 200-286) above, with Q26E counted along it
# Chain of HOXB9 (Homo sapiens, UniProt P17482 171-250) (P17482 171-250): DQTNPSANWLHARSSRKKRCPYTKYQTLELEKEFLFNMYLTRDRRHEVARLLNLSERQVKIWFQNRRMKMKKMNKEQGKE
# Chain of HOXC9 (Homo sapiens, UniProt P31274 178-260, K195R) (P31274 178-260 K195R): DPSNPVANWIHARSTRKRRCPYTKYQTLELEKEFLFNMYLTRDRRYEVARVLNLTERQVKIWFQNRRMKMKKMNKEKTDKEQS
# Chain of HOXC10 (Homo sapiens, UniProt Q9NYD6 254-340) (Q9NYD6 254-340): as the sequence (Q9NYD6 254-340 K271E) above, with E18K counted along it
# Chain of HOXB9 (Homo sapiens, UniProt P17482 171-250, T197M) (P17482 171-250 T197M): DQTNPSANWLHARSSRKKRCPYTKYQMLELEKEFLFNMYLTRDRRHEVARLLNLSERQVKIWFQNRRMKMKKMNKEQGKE
sequence,measurement,setting,value
CATAAAAC,binding signal,HOXB9 [1],"9.89 upbm affinity estimate (log intensity, higher = more binding, comparable within an allelic series)"
same,binding signal,HOXC9 [2],"12.9 upbm affinity estimate (log intensity, higher = more binding, comparable within an allelic series)"
same,binding signal,HOXC10 [3],"12.6 upbm affinity estimate (log intensity, higher = more binding, comparable within an allelic series)"
same,binding signal,HOXB9 [4],"12.4 upbm affinity estimate (log intensity, higher = more binding, comparable within an allelic series)"
same,binding signal,HOXC9 [5],"13.1 upbm affinity estimate (log intensity, higher = more binding, comparable within an allelic series)"
same,binding signal,HOXD13 [6],"10.7 upbm affinity estimate (log intensity, higher = more binding, comparable within an allelic series)"
same,binding signal,HOXC9 [7],"13 upbm affinity estimate (log intensity, higher = more binding, comparable within an allelic series)"
same,binding signal,HOXD13 [8],"12 upbm affinity estimate (log intensity, higher = more binding, comparable within an allelic series)"
same,binding signal,HOXC10 [9],"11.9 upbm affinity estimate (log intensity, higher = more binding, comparable within an allelic series)"
same,binding signal,HOXD13 [10],"11.7 upbm affinity estimate (log intensity, higher = more binding, comparable within an allelic series)"
same,binding signal,HOXB9 [11],"12.1 upbm affinity estimate (log intensity, higher = more binding, comparable within an allelic series)"
same,binding signal,HOXC9 [12],"11.3 upbm affinity estimate (log intensity, higher = more binding, comparable within an allelic series)"
CCGCCTGC,binding signal,HOXB9 [1],"8.29 upbm affinity estimate (log intensity, higher = more binding, comparable within an allelic series)"
same,binding signal,HOXC9 [2],"9.62 upbm affinity estimate (log intensity, higher = more binding, comparable within an allelic series)"
same,binding signal,HOXB9 [4],"8.24 upbm affinity estimate (log intensity, higher = more binding, comparable within an allelic series)"
same,binding signal,HOXC9 [5],"9.64 upbm affinity estimate (log intensity, higher = more binding, comparable within an allelic series)"
same,binding signal,MSX2 [13],"9.41 upbm affinity estimate (log intensity, higher = more binding, comparable within an allelic series)"
same,binding signal,HOXC9 [7],"9.49 upbm affinity estimate (log intensity, higher = more binding, comparable within an allelic series)"
same,binding signal,MSX2 [14],"9.55 upbm affinity estimate (log intensity, higher = more binding, comparable within an allelic series)"
same,binding signal,PROP1 [15],"6.72 upbm affinity estimate (log intensity, higher = more binding, comparable within an allelic series)"
same,binding signal,PROP1 [16],"6.65 upbm affinity estimate (log intensity, higher = more binding, comparable within an allelic series)"
same,binding signal,HOXB9 [11],"8.24 upbm affinity estimate (log intensity, higher = more binding, comparable within an allelic series)"
same,binding signal,HOXC9 [12],"9.72 upbm affinity estimate (log intensity, higher = more binding, comparable within an allelic series)"
same,binding signal,PROP1 [17],"6.62 upbm affinity estimate (log intensity, higher = more binding, comparable within an allelic series)"
same,binding signal,MSX2 [18],"9.55 upbm affinity estimate (log intensity, higher = more binding, comparable within an allelic series)"
ATAATAAT,binding signal,HOXB9 [1],"9.97 upbm affinity estimate (log intensity, higher = more binding, comparable within an allelic series)"
same,binding signal,HOXC9 [2],"12.6 upbm affinity estimate (log intensity, higher = more binding, comparable within an allelic series)"
same,binding signal,HOXB6,"10 upbm affinity estimate (log intensity, higher = more binding, comparable within an allelic series)"
same,binding signal,ALX3,"8.6 upbm affinity estimate (log intensity, higher = more binding, comparable within an allelic series)"
ATAATAAA,binding signal,HOXB9 [1],"9.88 upbm affinity estimate (log intensity, higher = more binding, comparable within an allelic series)"
same,binding signal,HOXC9 [2],"12.7 upbm affinity estimate (log intensity, higher = more binding, comparable within an allelic series)"
same,binding signal,HOXC10 [3],"12.5 upbm affinity estimate (log intensity, higher = more binding, comparable within an allelic series)"
same,binding signal,HOXB9 [4],"11.9 upbm affinity estimate (log intensity, higher = more binding, comparable within an allelic series)"
same,binding signal,HOXC9 [5],"12.7 upbm affinity estimate (log intensity, higher = more binding, comparable within an allelic series)"
same,binding signal,HOXD13 [6],"10.8 upbm affinity estimate (log intensity, higher = more binding, comparable within an allelic series)"
same,binding signal,HOXC9 [7],"12.7 upbm affinity estimate (log intensity, higher = more binding, comparable within an allelic series)"
same,binding signal,HOXD13 [8],"11.8 upbm affinity estimate (log intensity, higher = more binding, comparable within an allelic series)"
same,binding signal,HOXC10 [9],"11.9 upbm affinity estimate (log intensity, higher = more binding, comparable within an allelic series)"
same,binding signal,HOXD13 [10],"11.6 upbm affinity estimate (log intensity, higher = more binding, comparable within an allelic series)"
same,binding signal,HOXB9 [11],"11.5 upbm affinity estimate (log intensity, higher = more binding, comparable within an allelic series)"
same,binding signal,HOXC9 [12],"11.2 upbm affinity estimate (log intensity, higher = more binding, comparable within an allelic series)"
TCGTTAAA,binding signal,HOXB9 [1],"9.96 upbm affinity estimate (log intensity, higher = more binding, comparable within an allelic series)"
same,binding signal,HOXC9 [2],"12.5 upbm affinity estimate (log intensity, higher = more binding, comparable within an allelic series)"
same,binding signal,HOXC10 [3],"12.4 upbm affinity estimate (log intensity, higher = more binding, comparable within an allelic series)"
same,binding signal,HOXB9 [4],"11.7 upbm affinity estimate (log intensity, higher = more binding, comparable within an allelic series)"
same,binding signal,HOXC9 [5],"12.7 upbm affinity estimate (log intensity, higher = more binding, comparable within an allelic series)"
same,binding signal,HOXD13 [6],"10.8 upbm affinity estimate (log intensity, higher = more binding, comparable within an allelic series)"
same,binding signal,HOXC9 [7],"12.4 upbm affinity estimate (log intensity, higher = more binding, comparable within an allelic series)"
same,binding signal,HOXD13 [8],"12 upbm affinity estimate (log intensity, higher = more binding, comparable within an allelic series)"
same,binding signal,HOXC10 [9],"12.1 upbm affinity estimate (log intensity, higher = more binding, comparable within an allelic series)"
same,binding signal,HOXD13 [10],"11.7 upbm affinity estimate (log intensity, higher = more binding, comparable within an allelic series)"
same,binding signal,HOXB9 [11],"11.3 upbm affinity estimate (log intensity, higher = more binding, comparable within an allelic series)"
same,binding signal,HOXC9 [12],"10.9 upbm affinity estimate (log intensity, higher = more binding, comparable within an allelic series)"
ATCGTAAA,binding signal,HOXB9 [1],"9.78 upbm affinity estimate (log intensity, higher = more binding, comparable within an allelic series)"
same,binding signal,HOXC9 [2],"12.6 upbm affinity estimate (log intensity, higher = more binding, comparable within an allelic series)"
same,binding signal,HOXC10 [3],"12.7 upbm affinity estimate (log intensity, higher = more binding, comparable within an allelic series)"
same,binding signal,HOXB9 [4],"11.9 upbm affinity estimate (log intensity, higher = more binding, comparable within an allelic series)"
same,binding signal,HOXC9 [5],"12.9 upbm affinity estimate (log intensity, higher = more binding, comparable within an allelic series)"
same,binding signal,HOXD13 [6],"10.9 upbm affinity estimate (log intensity, higher = more binding, comparable within an allelic series)"
same,binding signal,HOXC9 [7],"12.6 upbm affinity estimate (log intensity, higher = more binding, comparable within an allelic series)"
same,binding signal,HOXD13 [8],"12.1 upbm affinity estimate (log intensity, higher = more binding, comparable within an allelic series)"
same,binding signal,HOXC10 [9],"12.1 upbm affinity estimate (log intensity, higher = more binding, comparable within an allelic series)"
same,binding signal,HOXD13 [10],"11.8 upbm affinity estimate (log intensity, higher = more binding, comparable within an allelic series)"
same,binding signal,HOXB9 [11],"11.4 upbm affinity estimate (log intensity, higher = more binding, comparable within an allelic series)"
same,binding signal,HOXC9 [12],"10.8 upbm affinity estimate (log intensity, higher = more binding, comparable within an allelic series)"
CCTTGCAG,binding signal,HOXB9 [1],"8.52 upbm affinity estimate (log intensity, higher = more binding, comparable within an allelic series)"
same,binding signal,HOXC9 [2],"9.62 upbm affinity estimate (log intensity, higher = more binding, comparable within an allelic series)"
same,binding signal,ALX4 [19],"7.87 upbm affinity estimate (log intensity, higher = more binding, comparable within an allelic series)"
same,binding signal,ALX4 [20],"8.04 upbm affinity estimate (log intensity, higher = more binding, comparable within an allelic series)"
same,binding signal,HOXB9 [4],"8.41 upbm affinity estimate (log intensity, higher = more binding, comparable within an allelic series)"
same,binding signal,HOXC9 [5],"9.66 upbm affinity estimate (log intensity, higher = more binding, comparable within an allelic series)"
same,binding signal,HOXC9 [7],"9.67 upbm affinity estimate (log intensity, higher = more binding, comparable within an allelic series)"
same,binding signal,HOXB9 [11],"8.42 upbm affinity estimate (log intensity, higher = more binding, comparable within an allelic series)"
same,binding signal,HOXC9 [12],"9.74 upbm affinity estimate (log intensity, higher = more binding, comparable within an allelic series)"
